Screening results from PubChem.
JMJD2A Tudor: JMJD2A Tudor domain (human) inhibition. O75164. AlphaScreen JMJD2A-Tudor / H3K4me3 peptide binding. Potency, µM (series often up to 114 µM), for inactives: top-dose activity change, negative = inhibition, usual class: inhibitors. 4.4% of 390,000 active. AID 504339; also: % is scaled to controls: 0 for no effect and ±100 for the full control effect; nearly all actives have a fitted effect of over 50% in size
G9a inh: G9a (human) methyltransferase inhibition; 8.8% of 350,000 active; Potency, µM (titrated, usually from 102 µM), for the others: top-dose activity, negative = inhibition, hits mostly inhibitors; G9a H3K9 monomethylation, AlphaScreen, 2 h; Q96KQ7; also: % is scaled to controls: 0 for no effect and ±100 for the full control effect; nearly all actives have a fitted effect of over 75% in size
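AlphaScreen read-out: biotin-H3K9 peptide (500 nM) methylation by 20 nM enzyme with 20 uM SAM, 2 h at room temperature after 15 min compound preincubation; anti-monomethyl H3K9 antibody plus donor/acceptor beads, 10 min dark.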
HP1b chromo inh: blocks HP1-beta chromodomain binding to methylated histone tails | P83916 | AlphaScreen HP1-beta / biotin-H3K9me3 peptide binding | Potency, µM (titrated, usually from 114 µM), for the others: at the top dose activity change, negative = inhibition, hits mostly inhibitors | 0.56% of 390,000 active | AID 540317; also: nearly all actives have a fitted effect of over 70% in size
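AlphaScreen: HP1-beta (50 nM) preformed 30 min with biotin-H3(1-18)K9me3 peptide (50 nM) in PBS pH 7.4, 0.01% Tween-20. Compound added for 30 min at RT, then streptavidin donor/nickel chelate acceptor beads (10 ug/mL) for 30 min.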
L3MBTL1 block: blocks human L3MBTL1. AlphaScreen L3MBTL1–H3K9me1 peptide binding. Potency, µM (top dose mostly 57.1 µM), for the others: at the highest dose activity, negative = inhibition, usual class: inhibitors. 0.66% of 230,000 active. AID 485360; also: % is scaled to controls: 0 for no effect and ±100 for the full control effect; nearly all actives have a fitted effect of over 60% in size
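L3MBTL1 (50 nM) pre-complexed 30 min with biotinylated H3(1-15)K9me1 peptide (75 nM), then compounds added for 30 min at room temperature; AlphaScreen streptavidin donor/nickel chelate acceptor beads (10 ug/mL final) read after 30 min dark incubation.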
BAZ2B block: BAZ2B (human) inhibition; Q9UIF8; AlphaScreen BAZ2B-H3K14Ac peptide displacement; Potency, µM (series often up to 114 µM), without a hit: at the highest dose activity change, negative = inhibition, most hits filed as inhibitors; 4.4% of 360,000 active; also: % is scaled to controls: 0 for no effect and ±100 for the full control effect; nearly all actives have a fitted effect of over 60% in size
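Protein-peptide AlphaScreen: BAZ2B 50 nM, b-H3K14Ac 50 nM, 1x PBS pH 7.4 + 0.01% Tween-20. Preincubation 30 min RT; cpd 30 min RT (top 110 uM); beads 20 min RT, light-protected.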
* marks the source's active call; other numbers are inactive results; u = inconclusive; x = no result shown; ! = not confirmed by another sample; [ ] = another dose, or the depositor's remark. Compounds with a hit are over-represented: about 11% of the library has one in this group of screens. Calls follow the shape of the dose curve; as a rule, active = well fitted inhibition curve with a large enough effect; inconclusive = small, poorly fitted or top-dose-only effect; inactive = no such curve, though single readings can be large or run the other way. Potency is read from the fitted curve at half-maximal effect.

SMILES | JMJD2A Tudor | G9a inh | HP1b chromo inh | L3MBTL1 block | BAZ2B block
CC1CCCCN1CCn1c(=S)[nH]c2ncccc2c1=O (centres undefined) | 40µM* | u | -2% | -4% | -25%
O=C(CCCn1c(=O)[nH]c2ccccc2c1=O)NCc1ccccc1Cl | -17% | 11%[59 µM] | -8% | x | -13%
CCCN1CNc2c(c(=O)[nH]c(=S)n2CCc2cccc(C)c2)C1 | -7% | x | 33% | x | x
CCCSc1nc(-c2ccc(OC)cc2)cc(-c2ccccc2OC)c1C#N | 22% | 1.8µM* | -39% | x | 22%
Cc1ccc2c(=O)cc(C(=O)Nc3ccc(S(=O)(=O)N4CCCCCC4)cc3)oc2c1C | -23% | -28%[59 µM] | 22% | x | -13%
C#CCOCCOCCOCCNc1nc(N2CCN(C(=O)[C@H](CC(N)=O)n3cc(C(N)[C@@H](C)CC)nn3)CC2)nc(N2CCN(C(=O)[C@H](CCC(=O)O)n3cc([C@@H](N)CCCCN)nn3)CC2)n1 (some centres undefined) | 79µM* | x | 14% | -8% | x
COc1ccc(C(C)NC(=O)c2ccccc2)cc1 (centres undefined) | -9% | 16%[59 µM] | 15% | x | 6%
COc1cccc(NC(=O)C(=O)NCCc2csc(-c3ccc(C(F)(F)F)cc3)n2)c1 | 3% | 6%[59 µM] | 31%[57 µM] | x | 5%
CC(C)CC(=O)Nc1ccc(Nc2ccccc2)cc1 | 3%[57.1 µM] | 20µM* | -6% | -4% | u
NC1=NC(=O)/C(=C/c2ccc(Br)cc2)S1 | -4% | 13%[0.501 µM] | 28% | 5%[2.29 µM] | -28%
Cc1c(C(=O)O)cccc1-c1ccc(C=O)o1 | -31% | u | 5% | u | -10%
COc1ccccc1NS(=O)(=O)c1cc(NC(=O)c2ccccc2C)ccc1N1CCOCC1 | -15% | x | 9% | x | x
CCN1CCN(c2nc(C)nc3c2sc(=S)n3C)CC1 | u | 6.3µM* | -14% | 11% | -5%
c1ccc(C[n+]2c(-c3ccccc3)csc2Nc2ccccc2)cc1 | u | 11µM* | 25µM* | -4% | 7.9µM*
COc1ccc(C2=Nn3c(nnc3-c3ccncc3)SC2)cc1 | -8% | u | 27% | x | 6%
Cc1ccc(C(=O)NNc2c3ccccc3nc3ccccc23)cc1 | -34% | 18µM* | -13% | -20% | u
COc1ccc2sc(SCCCS(=O)(=O)O)[n+](CCCS(=O)(=O)[O-])c2c1 | 16µM* | u | 27% | -6% | 56µM*
Oc1ccc(-c2cn3c(n2)SCC3)cc1O | 11µM* | 1.1µM* | u | x | u
CCOc1cc(CNC(=O)CSc2n[nH]c(-c3ccccc3)n2)cc(OCC)c1OCC | -12% | -10%[59 µM] | 13%[57 µM] | x | 6%
CCN(CC)c1ccc(NC(=O)c2ccc(S(=O)(=O)N3CCOCC3)cc2)cc1 | 45µM* | x | u | -18% | x
COc1cc(/C=C2\C(=N)N3N=C(S(C)(=O)=O)SC3=NC2=O)ccc1OC(=O)c1ccco1 | u | 45µM* | -12%[57 µM] | x | 50µM*
CCOC(=O)c1sc(=S)n(-c2ccccc2OC)c1N | u | u | u | -7% | u
CCC1CN(C(=O)N2CCC(C(=O)Nc3cc(C)ccc3C)CC2)c2ccccc2O1 (centres undefined) | u | -38%[59 µM] | 10% | x | 79µM*
O=C(c1ccccc1)c1ccc(Oc2ccc([N+](=O)[O-])cc2[N+](=O)[O-])cc1 | 7.1µM* | x | u | x | x
CC(C)c1ccc(NC(=O)c2cccc3c2C(=O)N(C2CCCCC2)C3)cc1 | -3% | 10%[59 µM] | 42% | x | x
SMILES | JMJD2A Tudor | G9a inh | HP1b chromo inh | L3MBTL1 block | BAZ2B block
COC(=O)c1cccc(Nc2nn3c(=O)c4cc5c(cc4nc3s2)OCO5)c1 | -3% | 6%[59 µM] | 15% | x | -2%
C=CCN1C(=O)/C(=C2/C(=O)N(CC(=O)O)c3ccccc32)S/C1=N/c1nccs1 | x | 1%[2.33 µM] | x | 7.9µM* | 13µM*
C=C(C)CN(CC)C(=O)CSc1ccc(S(=O)(=O)N2CCN(Cc3ccccc3)CC2)cn1 | -12% | -41%[12.7 µM] | 26% | -11% | -9%
CCN(CC)c1ccc(/C=N/NC(=O)OC(C)(C)C)cc1 | -20% | 50µM* | -1% | -12% | u
C/C(=N\NC(=O)c1ccc(Br)o1)c1cc2c(cc1NC(=O)CCC(=O)O)OCO2 | -21% | 3.2µM* | 39% | x | u
CC(C)N1C(=O)S/C(=C/c2ccc(Sc3nc4ccccc4[nH]3)o2)C1=O | -23% | 71µM* | 7% | 0% | -29%
COc1cccc(C=C2SC(=S)NC2=O)c1 | -28% | x | -17% | x | x
CC(C)(C)c1csc(NC(=O)c2cccs2)n1 | 3% | u | 4% | -13%[11.4 µM] | -4%
Cc1cc(OCCn2ccnc2)ccc1C(C)C | 3.2µM* | 14µM* | 50µM* | 10% | 45µM*
COc1ccc(S(=O)(=O)N(C(=O)c2ccncc2)c2ccc3oc4c(c3c2)CCCC4)cc1 | -28% | -17%[59 µM] | 0% | -8% | -38%
Cc1ccc(CN2C(=O)c3ccccc3S(=O)(=O)c3ccc(C(=O)OCC4CCCO4)cc32)cc1 (centres undefined) | -24% | 0%[59 µM] | 1% | x | -3%
Cc1ccccc1C(=O)NC(=S)Nc1ccccc1N1CCCC1 | 25µM* | 20µM* | u | u | 25µM*
CC1=CC(C#N)(C#N)C(C#N)(C#N)C(c2ccccc2)N1 (centres undefined) | x | u | x | u | 35µM*
C/C=C/c1ccc(O)c(OC)c1 | -31% | 10µM*! | u | -3% | u
Cc1ccc(NC(=O)c2ccc(-n3c(C)nnc3C)cc2)cc1F | -5% | 9%[59 µM] | 12%[57 µM] | x | 1%
Cc1cccc(C)c1OCCCCN1CCCCC1 | 28µM* | 79µM* | u | -7% | u
Cc1cc(OCC(=O)Nc2cc(-c3nc4ncccc4o3)ccc2C)ccc1Cl | -30% | -10%[59 µM] | -5% | x | -14%
COc1ccc(OCC(=O)OCc2cc(=O)n3nc(C4CC4)sc3n2)cc1 | -20% | 6%[59 µM] | -18% | x | -7%
COc1ccccc1-c1ccc(SCc2ccccc2)nn1 | 42% | 58% | 82% | 39% | 50%
O=C1c2ccccc2C(=O)c2c1cccc2-n1nnc2ccccc21 | -16% | u | -3% | x | -28%
CN(CC(=O)Nc1ccccc1Br)C(=O)c1ccc(COc2ccccc2)cc1 | -9% | 8% | 20% | x | -19%
Cc1c(C(C)(C)C)c(C=S)n2ccccc12 | 50µM* | 4µM* | u | x | -38%
Cc1ccc(C2CC(=O)NC(SCc3ccccc3)=C2C#N)cc1 (centres undefined) | 89µM* | -10%[59 µM] | -10% | 2% | -12%
O=C(O)c1cccc2[nH]c(C(F)(F)F)nc12 | 32µM* | 40µM* | -8% | 9% | 56µM*
O=C(c1ccccc1O)N(Cc1ccccc1)Cc1ccccc1 | -35% | x | x | x | x
O=C(CSC1=NS(=O)(=O)c2cc(Cl)ccc2N1)c1ccc(Cl)cc1 | -11% | 56µM* | 44% | -5% | -9%
